Binding signal data for 1 sequence are collected here from PMC7862700, “An all-to-all approach to the identification of sequence-specific readers for epigenetic DNA modifications on cytosine”.

Common to all, as to assay: DAPPL (digital affinity profiling via proximity ligation, sequencing); 10 mM Tris-HCl pH 7.5, 50 mM NaCl, 1 mM DTT, 4% glycerol, room temperature, 30 min; GST-TFs on glutathione beads, 16-mer random dsDNA library, 0.1% formaldehyde crosslink after washing; high values mean tight binding
Details in all cases: protein: recombinant; tags: N-terminal GST; dsDNA, one strand shown

For one assay, the target named is T1, ELK1 (Homo sapiens, UniProt P19419 1-428).
T1 sequence: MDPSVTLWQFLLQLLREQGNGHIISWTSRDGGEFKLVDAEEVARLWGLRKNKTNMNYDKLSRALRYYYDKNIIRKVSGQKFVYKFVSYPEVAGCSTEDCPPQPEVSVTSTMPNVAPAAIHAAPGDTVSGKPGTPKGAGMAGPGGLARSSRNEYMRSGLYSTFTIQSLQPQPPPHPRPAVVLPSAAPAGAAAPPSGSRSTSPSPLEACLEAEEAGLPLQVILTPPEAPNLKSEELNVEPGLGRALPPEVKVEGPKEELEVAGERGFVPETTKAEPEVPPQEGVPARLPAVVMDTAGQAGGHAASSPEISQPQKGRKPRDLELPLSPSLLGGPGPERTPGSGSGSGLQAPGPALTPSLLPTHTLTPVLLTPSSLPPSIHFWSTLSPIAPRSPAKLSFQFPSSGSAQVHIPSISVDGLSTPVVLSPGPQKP
The gist of the method:
(§1)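 GST fusions of human transcription factors were expressed in yeast and captured with glutathione beads. Once given DNA barcodes and pooled alongside a tag-only sample, they were incubated for 30 min at room temperature with 200 nmole of a random double-stranded 16-mer DNA library in Tris/NaCl/DTT/glycerol buffer, then washed, crosslinked (0.1% formaldehyde), proximity-ligated, PCR-amplified and sequenced on an Illumina NextSeq500. The binding signal of each hexamer is its read frequency for a factor divided by its frequency for the tag-only sample.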

A further assay concerns the target T2, GABPA (Homo sapiens, UniProt Q06546 1-454).
T2 sequence: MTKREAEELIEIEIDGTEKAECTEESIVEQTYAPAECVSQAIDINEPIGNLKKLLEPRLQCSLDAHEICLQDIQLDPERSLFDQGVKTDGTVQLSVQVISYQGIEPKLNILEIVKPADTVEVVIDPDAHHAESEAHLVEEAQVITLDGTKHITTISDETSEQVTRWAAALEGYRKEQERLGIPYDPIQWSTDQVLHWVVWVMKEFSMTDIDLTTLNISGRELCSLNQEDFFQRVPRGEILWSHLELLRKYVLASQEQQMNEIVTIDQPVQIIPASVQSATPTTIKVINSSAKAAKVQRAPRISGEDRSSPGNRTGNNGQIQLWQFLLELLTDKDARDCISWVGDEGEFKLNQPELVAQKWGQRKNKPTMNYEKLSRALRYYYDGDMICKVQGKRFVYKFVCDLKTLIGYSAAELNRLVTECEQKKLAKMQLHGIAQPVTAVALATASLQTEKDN
The essentials:
as §1

The target in the next assay is T3, ERG (Homo sapiens, UniProt P11308 1-479).
T3 sequence: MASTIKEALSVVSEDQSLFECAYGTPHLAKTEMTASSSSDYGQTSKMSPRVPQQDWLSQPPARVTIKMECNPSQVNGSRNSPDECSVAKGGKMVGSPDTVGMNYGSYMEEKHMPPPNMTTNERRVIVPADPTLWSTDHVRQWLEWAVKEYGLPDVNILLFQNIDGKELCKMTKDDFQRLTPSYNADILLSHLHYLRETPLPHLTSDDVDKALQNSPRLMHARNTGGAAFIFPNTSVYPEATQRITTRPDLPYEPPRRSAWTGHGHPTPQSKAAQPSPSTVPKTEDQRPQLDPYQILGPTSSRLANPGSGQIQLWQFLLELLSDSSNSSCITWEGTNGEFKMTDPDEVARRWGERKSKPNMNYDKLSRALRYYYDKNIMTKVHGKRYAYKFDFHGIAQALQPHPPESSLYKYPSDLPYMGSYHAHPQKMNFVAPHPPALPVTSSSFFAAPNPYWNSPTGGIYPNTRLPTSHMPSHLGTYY
The essentials:
as §1

The next assay deals with ELF1 (Homo sapiens, UniProt P32519 1-619). The essentials:
as §1

The target of the next assay is T4, EHF (Homo sapiens, UniProt Q9NZC4 1-300).
T4 sequence: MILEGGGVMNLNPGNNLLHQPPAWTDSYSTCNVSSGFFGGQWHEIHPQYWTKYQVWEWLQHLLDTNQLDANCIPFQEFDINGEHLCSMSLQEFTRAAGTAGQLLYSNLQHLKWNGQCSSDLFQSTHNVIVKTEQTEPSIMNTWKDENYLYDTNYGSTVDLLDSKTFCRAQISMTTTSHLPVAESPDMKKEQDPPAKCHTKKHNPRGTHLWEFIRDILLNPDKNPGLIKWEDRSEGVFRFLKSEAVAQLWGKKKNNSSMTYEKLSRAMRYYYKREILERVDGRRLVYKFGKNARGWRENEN
The essentials: as §1

A further assay deals with SPIB (Homo sapiens, UniProt Q01892 1-262). The essentials:
as §1

The next assay has as its target T5, FEV (Homo sapiens, UniProt Q99581 1-238).
T5 sequence: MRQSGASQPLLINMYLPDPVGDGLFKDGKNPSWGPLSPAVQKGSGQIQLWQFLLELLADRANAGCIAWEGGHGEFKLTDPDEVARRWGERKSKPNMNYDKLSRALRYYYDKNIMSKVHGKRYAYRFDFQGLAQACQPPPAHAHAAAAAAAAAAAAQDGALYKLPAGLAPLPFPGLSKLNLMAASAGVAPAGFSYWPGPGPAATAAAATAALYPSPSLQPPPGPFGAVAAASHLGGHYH
The gist of the method: as §1

For the next assay, the target named is ETV5 (Homo sapiens, UniProt P41161 1-510). The gist of the method: as §1
The target of a further assay is ELF4 (Homo sapiens, UniProt Q99607 1-663). The gist of the method:
as §1

A further assay addresses T6, ELK4 (Homo sapiens, UniProt P28324-2 1-405).
T6 sequence: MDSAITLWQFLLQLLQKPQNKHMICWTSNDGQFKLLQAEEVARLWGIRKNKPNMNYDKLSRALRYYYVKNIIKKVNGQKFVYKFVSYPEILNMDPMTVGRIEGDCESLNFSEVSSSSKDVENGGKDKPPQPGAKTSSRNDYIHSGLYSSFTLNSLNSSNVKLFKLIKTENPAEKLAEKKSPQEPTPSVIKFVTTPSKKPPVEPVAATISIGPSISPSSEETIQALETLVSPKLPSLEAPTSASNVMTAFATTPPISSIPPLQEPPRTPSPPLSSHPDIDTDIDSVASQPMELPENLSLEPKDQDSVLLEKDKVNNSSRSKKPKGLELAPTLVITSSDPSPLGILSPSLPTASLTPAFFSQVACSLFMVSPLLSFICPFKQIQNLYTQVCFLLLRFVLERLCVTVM
The essentials:
as §1

Another assay deals with T7, ELF3 (Homo sapiens, UniProt P78545 1-371).
T7 sequence: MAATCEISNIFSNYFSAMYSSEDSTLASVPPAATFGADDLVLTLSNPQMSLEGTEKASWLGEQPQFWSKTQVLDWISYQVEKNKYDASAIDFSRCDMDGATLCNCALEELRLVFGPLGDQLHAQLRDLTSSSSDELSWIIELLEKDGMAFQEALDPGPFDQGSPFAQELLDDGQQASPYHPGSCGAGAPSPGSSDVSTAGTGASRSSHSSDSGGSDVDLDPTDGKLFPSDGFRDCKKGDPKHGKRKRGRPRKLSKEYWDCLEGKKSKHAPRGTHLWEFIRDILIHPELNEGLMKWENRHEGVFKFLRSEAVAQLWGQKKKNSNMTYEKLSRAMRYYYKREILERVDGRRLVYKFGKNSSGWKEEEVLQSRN
The gist of the method:
as §1

The next assay addresses ETV1 (Homo sapiens, UniProt P50549 1-477). The essentials:
as §1

The next assay deals with T8, ETV3L (Homo sapiens, UniProt Q6ZN32 1-361).
T8 sequence: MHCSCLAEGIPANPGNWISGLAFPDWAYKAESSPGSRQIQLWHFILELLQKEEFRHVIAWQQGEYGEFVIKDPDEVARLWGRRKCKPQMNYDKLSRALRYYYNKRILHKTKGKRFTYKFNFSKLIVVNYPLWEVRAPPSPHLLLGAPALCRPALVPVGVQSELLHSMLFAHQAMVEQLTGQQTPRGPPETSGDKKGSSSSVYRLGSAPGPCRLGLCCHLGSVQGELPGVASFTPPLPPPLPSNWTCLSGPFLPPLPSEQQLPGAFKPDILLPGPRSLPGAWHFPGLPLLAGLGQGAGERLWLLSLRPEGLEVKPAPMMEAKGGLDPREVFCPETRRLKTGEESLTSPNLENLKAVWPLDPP
The gist of the method: as §1

A further assay deals with T9, ETS2 (Homo sapiens, UniProt P15036 1-469).
T9 sequence: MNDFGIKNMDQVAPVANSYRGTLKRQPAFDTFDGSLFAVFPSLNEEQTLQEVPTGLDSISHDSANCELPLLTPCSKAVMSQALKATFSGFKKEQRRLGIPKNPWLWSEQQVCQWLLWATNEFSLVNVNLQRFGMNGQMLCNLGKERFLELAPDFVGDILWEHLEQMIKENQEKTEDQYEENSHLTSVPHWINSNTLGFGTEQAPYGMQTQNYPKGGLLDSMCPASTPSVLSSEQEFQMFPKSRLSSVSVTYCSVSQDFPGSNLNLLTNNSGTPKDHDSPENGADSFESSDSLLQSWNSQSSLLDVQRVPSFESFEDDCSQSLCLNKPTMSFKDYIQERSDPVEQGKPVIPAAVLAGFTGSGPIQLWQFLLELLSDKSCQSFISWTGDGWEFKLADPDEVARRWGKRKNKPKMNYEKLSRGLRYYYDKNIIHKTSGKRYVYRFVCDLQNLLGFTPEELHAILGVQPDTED
The gist of the method:
as §1

A further assay deals with T10, SPDEF (Homo sapiens, UniProt O95238 1-335).
T10 sequence: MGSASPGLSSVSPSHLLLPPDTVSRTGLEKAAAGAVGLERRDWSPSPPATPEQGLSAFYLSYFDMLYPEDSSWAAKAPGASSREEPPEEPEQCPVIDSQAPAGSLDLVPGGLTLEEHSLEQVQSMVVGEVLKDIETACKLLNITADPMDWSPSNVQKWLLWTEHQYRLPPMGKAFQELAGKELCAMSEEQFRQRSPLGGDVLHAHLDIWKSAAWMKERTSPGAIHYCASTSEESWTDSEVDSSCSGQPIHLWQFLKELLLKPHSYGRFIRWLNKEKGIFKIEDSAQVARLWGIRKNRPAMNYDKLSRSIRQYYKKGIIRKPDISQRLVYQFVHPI
The gist of the method:
as §1

The next assay deals with T11, ETV7 (Homo sapiens, UniProt Q9Y603 1-341).
T11 sequence: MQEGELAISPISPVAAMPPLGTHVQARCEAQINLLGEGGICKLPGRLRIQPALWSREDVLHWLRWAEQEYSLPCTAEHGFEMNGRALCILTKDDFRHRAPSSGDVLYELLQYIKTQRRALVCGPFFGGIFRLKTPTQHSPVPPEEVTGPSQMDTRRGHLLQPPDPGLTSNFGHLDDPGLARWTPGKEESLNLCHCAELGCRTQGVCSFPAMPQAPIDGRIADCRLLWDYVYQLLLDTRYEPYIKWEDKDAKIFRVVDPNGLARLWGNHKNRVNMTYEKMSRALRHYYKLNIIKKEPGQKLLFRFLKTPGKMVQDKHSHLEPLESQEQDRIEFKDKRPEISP
The gist of the method:
as §1

The target in the next assay is T12, ETV3 (Homo sapiens, UniProt P41162-2 1-143).
T12 sequence: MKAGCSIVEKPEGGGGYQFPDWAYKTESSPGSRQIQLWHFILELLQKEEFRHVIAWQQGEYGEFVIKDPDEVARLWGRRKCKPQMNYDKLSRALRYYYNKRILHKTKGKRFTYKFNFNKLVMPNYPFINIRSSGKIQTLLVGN
The gist of the method: as §1

Another assay concerns the target ETV6 (Homo sapiens, UniProt P41212 1-452). The essentials: as §1

ETV1, sequence (P50549 whole entry): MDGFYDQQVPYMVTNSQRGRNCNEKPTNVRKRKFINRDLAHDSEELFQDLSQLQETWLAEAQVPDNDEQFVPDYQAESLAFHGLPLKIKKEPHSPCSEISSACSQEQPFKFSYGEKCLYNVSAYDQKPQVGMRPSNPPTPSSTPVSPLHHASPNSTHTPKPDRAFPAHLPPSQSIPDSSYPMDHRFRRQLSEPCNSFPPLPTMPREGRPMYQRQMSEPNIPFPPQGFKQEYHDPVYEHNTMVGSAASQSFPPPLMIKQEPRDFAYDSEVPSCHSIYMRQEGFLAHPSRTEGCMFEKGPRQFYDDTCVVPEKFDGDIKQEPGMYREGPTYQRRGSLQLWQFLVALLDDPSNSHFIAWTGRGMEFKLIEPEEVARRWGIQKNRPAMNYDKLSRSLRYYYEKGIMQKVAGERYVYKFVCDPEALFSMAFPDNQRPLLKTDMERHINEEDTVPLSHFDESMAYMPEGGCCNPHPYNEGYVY
ETV5, sequence (P41161 whole entry): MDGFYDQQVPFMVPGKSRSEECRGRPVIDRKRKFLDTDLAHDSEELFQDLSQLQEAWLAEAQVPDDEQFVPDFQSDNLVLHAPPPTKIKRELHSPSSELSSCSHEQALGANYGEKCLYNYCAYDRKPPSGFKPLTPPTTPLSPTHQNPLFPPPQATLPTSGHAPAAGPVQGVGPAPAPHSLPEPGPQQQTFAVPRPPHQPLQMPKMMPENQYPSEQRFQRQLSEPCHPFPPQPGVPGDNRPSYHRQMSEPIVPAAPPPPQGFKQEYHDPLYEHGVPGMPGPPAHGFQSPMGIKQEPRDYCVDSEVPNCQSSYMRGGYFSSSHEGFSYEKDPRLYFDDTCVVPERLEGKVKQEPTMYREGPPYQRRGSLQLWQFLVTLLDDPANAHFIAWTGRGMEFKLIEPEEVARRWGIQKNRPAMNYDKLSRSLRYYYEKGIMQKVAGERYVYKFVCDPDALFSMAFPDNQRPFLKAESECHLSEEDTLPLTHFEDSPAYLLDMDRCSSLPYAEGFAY
SPIB, sequence (Q01892 whole entry): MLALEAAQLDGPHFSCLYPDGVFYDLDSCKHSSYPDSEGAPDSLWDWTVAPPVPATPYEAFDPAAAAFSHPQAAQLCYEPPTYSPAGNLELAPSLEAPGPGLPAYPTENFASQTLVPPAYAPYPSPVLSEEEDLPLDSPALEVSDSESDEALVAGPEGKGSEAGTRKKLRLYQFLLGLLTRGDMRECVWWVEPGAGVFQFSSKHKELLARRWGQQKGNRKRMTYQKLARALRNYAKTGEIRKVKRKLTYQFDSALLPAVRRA
ETV6, sequence (P41212 whole entry): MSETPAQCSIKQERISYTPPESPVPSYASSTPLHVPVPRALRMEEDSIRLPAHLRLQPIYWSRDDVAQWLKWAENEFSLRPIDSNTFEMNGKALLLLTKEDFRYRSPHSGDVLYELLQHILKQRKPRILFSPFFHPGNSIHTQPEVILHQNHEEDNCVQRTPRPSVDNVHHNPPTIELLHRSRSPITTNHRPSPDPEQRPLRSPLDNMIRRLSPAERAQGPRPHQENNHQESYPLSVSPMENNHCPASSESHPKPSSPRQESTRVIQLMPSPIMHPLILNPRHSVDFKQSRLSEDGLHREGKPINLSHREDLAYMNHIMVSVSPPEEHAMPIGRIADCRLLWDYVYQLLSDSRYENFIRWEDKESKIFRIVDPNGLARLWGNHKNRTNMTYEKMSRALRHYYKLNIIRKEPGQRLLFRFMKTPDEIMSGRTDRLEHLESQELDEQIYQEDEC
ELF1, sequence (P32519 whole entry): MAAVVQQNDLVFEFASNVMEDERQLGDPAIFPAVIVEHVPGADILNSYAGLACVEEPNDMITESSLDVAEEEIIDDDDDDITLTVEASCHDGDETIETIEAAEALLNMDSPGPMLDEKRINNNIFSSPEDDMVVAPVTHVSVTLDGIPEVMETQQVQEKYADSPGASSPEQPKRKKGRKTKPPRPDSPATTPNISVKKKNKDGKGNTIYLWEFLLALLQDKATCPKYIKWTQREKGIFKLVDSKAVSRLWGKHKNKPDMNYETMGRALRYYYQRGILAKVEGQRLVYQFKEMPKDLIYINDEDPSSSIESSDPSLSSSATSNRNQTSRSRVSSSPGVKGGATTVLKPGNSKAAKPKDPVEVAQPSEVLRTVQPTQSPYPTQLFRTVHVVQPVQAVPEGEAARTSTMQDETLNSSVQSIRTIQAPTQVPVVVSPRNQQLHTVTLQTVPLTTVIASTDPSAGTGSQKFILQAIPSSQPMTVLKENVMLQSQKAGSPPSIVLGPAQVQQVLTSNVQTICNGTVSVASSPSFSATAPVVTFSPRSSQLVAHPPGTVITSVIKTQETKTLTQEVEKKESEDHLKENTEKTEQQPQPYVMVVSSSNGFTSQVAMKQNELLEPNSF
ELF4, sequence (Q99607 whole entry): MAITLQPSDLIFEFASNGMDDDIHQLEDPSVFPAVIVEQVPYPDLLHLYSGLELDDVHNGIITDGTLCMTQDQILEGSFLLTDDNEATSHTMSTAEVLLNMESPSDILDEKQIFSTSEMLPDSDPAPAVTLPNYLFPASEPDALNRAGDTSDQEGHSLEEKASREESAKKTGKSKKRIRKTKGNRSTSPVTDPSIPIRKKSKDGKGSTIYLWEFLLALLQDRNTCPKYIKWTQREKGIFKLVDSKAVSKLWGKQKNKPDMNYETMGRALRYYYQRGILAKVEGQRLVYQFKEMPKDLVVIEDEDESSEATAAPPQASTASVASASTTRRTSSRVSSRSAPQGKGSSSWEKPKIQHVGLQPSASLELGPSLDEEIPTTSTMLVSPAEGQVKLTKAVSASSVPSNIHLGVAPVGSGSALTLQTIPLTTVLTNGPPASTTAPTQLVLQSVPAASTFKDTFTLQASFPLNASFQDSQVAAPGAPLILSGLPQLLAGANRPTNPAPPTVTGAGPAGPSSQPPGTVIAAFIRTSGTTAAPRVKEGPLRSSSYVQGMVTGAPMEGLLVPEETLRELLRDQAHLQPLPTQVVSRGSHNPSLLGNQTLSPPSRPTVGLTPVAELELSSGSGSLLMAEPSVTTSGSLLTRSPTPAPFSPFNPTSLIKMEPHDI

In the case of ACCGGC, the binding signal with ELK1 was 1.08 fold enrichment (6-mer frequency, TF over GST control); with GABPA it was 1.12 fold enrichment (6-mer frequency, TF over GST control); in the assay with ERG it was 1.13 fold enrichment (6-mer frequency, TF over GST control); in the assay with ELF1, 1.19 fold enrichment (6-mer frequency, TF over GST control); with EHF, 1.12 fold enrichment (6-mer frequency, TF over GST control); in the assay with SPIB it was 1.3 fold enrichment (6-mer frequency, TF over GST control). Further, the binding signal with FEV was 1.14 fold enrichment (6-mer frequency, TF over GST control); in the assay with ETV5 it was 1.1 fold enrichment (6-mer frequency, TF over GST control); in the assay with ELF4, 1.03 fold enrichment (6-mer frequency, TF over GST control); in the assay with ELK4 it was 1.1 fold enrichment (6-mer frequency, TF over GST control); with ELF3 it was 1.21 fold enrichment (6-mer frequency, TF over GST control); with ETV1 it was 1.23 fold enrichment (6-mer frequency, TF over GST control). Moreover, the binding signal with ETV3L is 1.21 fold enrichment (6-mer frequency, TF over GST control); with ETS2, 1.17 fold enrichment (6-mer frequency, TF over GST control); with SPDEF, 1.05 fold enrichment (6-mer frequency, TF over GST control); with ETV7 it was 1.06 fold enrichment (6-mer frequency, TF over GST control); with ETV3, 1.15 fold enrichment (6-mer frequency, TF over GST control); in the assay with ETV6, 1.31 fold enrichment (6-mer frequency, TF over GST control).
